# Measured values published in ChEMBL document CHEMBL3988442, “University of Dundee, Small-Polar-MMV Screening Library” (2021).
# For some assays here: Potency and affinity values are given separately.
# Columns and labels:
# Set-up in all cases: scale not given: direction of the effect not stated beside the values
# [1] = biological target: Protein translocase subunit SecA (Escherichia coli (strain K12)) (UniProt P10408); assay: Assay to Identify E. coli SecA ATPase Inhibitors; assay type: functional; settings: 30 µM
# Sequence of Protein translocase subunit SecA (Escherichia coli (strain K12)) (P10408 whole entry): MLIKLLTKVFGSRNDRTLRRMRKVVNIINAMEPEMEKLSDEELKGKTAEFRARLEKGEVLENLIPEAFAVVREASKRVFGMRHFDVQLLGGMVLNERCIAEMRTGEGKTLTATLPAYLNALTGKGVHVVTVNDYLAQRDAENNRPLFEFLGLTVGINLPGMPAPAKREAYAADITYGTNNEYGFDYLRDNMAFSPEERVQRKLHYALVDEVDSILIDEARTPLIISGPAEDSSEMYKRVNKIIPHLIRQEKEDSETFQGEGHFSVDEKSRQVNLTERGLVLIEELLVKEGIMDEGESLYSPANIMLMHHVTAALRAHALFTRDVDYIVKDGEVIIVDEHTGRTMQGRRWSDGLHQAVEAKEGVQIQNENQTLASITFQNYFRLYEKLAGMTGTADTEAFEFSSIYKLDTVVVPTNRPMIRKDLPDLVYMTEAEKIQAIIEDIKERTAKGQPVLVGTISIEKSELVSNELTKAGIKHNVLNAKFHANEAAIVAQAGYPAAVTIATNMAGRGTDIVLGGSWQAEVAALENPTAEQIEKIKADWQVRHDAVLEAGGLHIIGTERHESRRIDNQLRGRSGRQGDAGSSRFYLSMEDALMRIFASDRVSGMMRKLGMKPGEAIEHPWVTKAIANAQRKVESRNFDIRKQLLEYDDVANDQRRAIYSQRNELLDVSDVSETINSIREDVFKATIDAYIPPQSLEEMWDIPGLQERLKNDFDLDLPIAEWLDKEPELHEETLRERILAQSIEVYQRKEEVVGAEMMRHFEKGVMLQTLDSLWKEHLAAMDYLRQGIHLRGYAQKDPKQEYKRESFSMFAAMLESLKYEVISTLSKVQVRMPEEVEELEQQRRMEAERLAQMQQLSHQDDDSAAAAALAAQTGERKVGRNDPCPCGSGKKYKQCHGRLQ
# [2] = biological target: T1, Ubiquitin-activating enzyme e1, putative (Leishmania donovani (strain BPK282A1)) (UniProt E9BSI1); assay: Leishmania donovani Ubiquitin Activating Enzyme (LdE1); assay type: functional; settings: 30 µM
# T1 sequence (whole entry): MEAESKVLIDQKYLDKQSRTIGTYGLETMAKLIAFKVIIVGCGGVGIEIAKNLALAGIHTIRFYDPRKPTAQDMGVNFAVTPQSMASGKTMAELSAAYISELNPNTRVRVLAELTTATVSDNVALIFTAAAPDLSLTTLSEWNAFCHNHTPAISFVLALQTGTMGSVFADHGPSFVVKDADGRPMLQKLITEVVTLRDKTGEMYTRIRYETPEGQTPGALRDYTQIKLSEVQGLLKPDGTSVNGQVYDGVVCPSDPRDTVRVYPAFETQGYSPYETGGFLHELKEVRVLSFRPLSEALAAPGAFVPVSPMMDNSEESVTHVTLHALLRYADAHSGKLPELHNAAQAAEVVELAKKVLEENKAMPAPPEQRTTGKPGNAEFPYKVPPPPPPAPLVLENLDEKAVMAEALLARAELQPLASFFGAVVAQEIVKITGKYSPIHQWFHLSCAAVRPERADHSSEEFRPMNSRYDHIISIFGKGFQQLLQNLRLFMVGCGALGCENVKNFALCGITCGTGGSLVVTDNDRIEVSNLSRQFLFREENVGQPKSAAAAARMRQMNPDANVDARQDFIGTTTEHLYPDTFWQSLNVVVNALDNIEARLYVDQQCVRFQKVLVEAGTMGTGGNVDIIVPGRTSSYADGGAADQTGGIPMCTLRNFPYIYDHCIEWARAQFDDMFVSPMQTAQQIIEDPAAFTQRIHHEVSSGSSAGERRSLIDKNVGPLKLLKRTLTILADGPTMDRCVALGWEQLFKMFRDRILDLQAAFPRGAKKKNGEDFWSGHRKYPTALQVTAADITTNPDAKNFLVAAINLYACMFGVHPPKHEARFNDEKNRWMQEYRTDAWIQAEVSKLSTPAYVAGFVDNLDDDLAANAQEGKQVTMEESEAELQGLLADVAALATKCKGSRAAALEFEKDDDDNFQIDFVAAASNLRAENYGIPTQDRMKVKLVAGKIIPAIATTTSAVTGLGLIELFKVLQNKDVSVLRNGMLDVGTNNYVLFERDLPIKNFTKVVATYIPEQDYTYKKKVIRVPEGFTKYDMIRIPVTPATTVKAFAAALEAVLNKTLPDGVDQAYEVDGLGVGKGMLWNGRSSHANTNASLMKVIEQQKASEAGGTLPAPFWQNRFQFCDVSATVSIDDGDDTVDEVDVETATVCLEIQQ
# [3] = biological target: AMP-activated protein kinase, AMPK (Homo sapiens) (UniProt P54646+O43741+P54619+Q9UGJ0+Q9Y478+Q13131+Q9UGI9); assay: AMP-dependent Kinase enzyme assay. An in vitro enzyme assay that detects ADP turnover that is directly proportional to AMPK activity. This uses naive AMPK that is activated during the assay with MK-8722; assay type: functional; settings: 30 µM
# [4] = biological target: Sialic acid-binding Ig-like lectin 9 (Homo sapiens) (UniProt Q9Y336); assay: Hs-Siglec9 ALPHAscreen SOP 20170721; settings: 10 µM
# Sequence of Sialic acid-binding Ig-like lectin 9 (Homo sapiens) (Q9Y336 whole entry): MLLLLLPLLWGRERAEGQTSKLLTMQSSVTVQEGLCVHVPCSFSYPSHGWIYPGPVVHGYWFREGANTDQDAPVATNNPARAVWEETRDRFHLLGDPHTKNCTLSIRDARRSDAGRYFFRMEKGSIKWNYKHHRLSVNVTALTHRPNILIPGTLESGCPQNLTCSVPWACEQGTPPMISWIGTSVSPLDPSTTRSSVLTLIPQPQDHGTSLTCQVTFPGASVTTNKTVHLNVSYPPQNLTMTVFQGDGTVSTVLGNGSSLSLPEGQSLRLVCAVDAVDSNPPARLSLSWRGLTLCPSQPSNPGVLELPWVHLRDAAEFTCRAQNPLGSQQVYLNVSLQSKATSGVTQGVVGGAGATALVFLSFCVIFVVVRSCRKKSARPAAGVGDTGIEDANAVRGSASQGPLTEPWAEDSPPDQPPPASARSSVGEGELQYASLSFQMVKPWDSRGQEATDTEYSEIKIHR
# [5] = tested on: Trypanosoma cruzi; assay: Trypanosoma cruzi phosphomannomutase and mannose-1-phosphate guanylyltransferase assay; assay type: functional; settings: 10 µM
# [6] = biological target: T2, Arginase-2, mitochondrial (Homo sapiens) (UniProt P78540); assay: in vitro enzyme assay to detect the production of urea directly proportional to the activity of Arginase II; assay type: functional; settings: 33.3 µM; note: in the data most compounds retested in dose-response had high values
# T2 sequence (whole entry): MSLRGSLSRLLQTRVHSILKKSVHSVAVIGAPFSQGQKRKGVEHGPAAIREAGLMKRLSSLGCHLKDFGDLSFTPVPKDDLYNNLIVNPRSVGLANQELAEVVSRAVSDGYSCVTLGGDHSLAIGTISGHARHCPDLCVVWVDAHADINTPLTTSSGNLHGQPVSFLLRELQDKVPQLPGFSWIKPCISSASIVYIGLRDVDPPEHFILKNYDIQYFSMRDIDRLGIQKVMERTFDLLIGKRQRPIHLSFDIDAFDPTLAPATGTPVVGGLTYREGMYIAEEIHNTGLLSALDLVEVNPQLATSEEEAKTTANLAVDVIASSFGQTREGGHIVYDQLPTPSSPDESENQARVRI
# [7] = biological target: T3, Proteasome subunit beta (Trypanosoma cruzi) (UniProt O96673); assay: Trypanosoma cruzi proteasome chymotrypsin-like activity (TcProtChymo) assay.; note: in the data most compounds retested in dose-response had high values; assay type: functional; settings: 9.37 µM
# T3 sequence (whole entry): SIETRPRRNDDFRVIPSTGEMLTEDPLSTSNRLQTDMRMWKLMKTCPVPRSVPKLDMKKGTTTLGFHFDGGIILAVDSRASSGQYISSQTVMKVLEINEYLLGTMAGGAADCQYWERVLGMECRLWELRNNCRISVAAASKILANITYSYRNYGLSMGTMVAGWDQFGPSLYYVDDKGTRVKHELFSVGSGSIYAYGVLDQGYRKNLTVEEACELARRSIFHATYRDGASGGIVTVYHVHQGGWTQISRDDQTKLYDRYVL
# [8] = species on record: Homo sapiens; assay: To identify inhibition of the IFN signalling (Jak-Stat) pathway via expression of an eGFP reporter gene under the control of an IFN-stimulated response element (ISRE) containing MxA promoter.; assay type: functional; settings: 30 µM
# [9] = biological target: T4, Tyrosyl-tRNA synthetase, putative (Trypanosoma cruzi (strain CL Brener)) (UniProt Q4DSP6); assay: Trypanosoma cruzi tyrosyl tRNA synthetase (TcYRS) _High Tyrosine SOP; assay type: functional; settings: 30 µM; note: in the data most compounds retested in dose-response had high values
# T4 sequence (whole entry): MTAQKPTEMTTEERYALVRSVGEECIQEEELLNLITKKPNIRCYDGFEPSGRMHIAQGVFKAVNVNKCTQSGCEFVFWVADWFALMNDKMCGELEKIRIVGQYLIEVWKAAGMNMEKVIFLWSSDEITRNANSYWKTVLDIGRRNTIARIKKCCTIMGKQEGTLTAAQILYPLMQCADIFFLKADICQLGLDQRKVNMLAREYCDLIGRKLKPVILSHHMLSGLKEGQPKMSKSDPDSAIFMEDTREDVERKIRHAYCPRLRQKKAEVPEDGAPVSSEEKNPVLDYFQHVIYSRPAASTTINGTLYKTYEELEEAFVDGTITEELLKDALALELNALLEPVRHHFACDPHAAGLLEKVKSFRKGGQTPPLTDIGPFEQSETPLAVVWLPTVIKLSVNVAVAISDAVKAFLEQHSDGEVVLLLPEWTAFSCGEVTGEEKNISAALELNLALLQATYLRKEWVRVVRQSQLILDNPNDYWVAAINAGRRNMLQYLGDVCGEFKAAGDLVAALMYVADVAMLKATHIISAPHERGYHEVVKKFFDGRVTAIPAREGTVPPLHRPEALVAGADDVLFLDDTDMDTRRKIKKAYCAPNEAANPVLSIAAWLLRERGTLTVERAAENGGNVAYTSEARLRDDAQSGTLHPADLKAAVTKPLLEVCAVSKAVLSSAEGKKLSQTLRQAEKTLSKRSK
# [10] = biological target: T4, Tyrosyl-tRNA synthetase, putative (Trypanosoma cruzi (strain CL Brener)); assay: Trypanosoma cruzi tyrosyl tRNA synthetase (TcYRS) SOP; assay type: functional; settings: 30 µM
# [11] = biological target: Chromo domain-containing protein 1 (Saccharomyces cerevisiae (strain ATCC 204508 / S288c) (Baker's yeast)) (UniProt P32657); assay: ScCHD-1 Enzyme Inhibition Assay; assay type: functional; settings: 30 µM; note: in the data most compounds retested in dose-response had high values
# Sequence of Chromo domain-containing protein 1 (Saccharomyces cerevisiae (strain ATCC 204508 / S288c) (Baker's yeast)) (P32657 whole entry, the tested form may be a part): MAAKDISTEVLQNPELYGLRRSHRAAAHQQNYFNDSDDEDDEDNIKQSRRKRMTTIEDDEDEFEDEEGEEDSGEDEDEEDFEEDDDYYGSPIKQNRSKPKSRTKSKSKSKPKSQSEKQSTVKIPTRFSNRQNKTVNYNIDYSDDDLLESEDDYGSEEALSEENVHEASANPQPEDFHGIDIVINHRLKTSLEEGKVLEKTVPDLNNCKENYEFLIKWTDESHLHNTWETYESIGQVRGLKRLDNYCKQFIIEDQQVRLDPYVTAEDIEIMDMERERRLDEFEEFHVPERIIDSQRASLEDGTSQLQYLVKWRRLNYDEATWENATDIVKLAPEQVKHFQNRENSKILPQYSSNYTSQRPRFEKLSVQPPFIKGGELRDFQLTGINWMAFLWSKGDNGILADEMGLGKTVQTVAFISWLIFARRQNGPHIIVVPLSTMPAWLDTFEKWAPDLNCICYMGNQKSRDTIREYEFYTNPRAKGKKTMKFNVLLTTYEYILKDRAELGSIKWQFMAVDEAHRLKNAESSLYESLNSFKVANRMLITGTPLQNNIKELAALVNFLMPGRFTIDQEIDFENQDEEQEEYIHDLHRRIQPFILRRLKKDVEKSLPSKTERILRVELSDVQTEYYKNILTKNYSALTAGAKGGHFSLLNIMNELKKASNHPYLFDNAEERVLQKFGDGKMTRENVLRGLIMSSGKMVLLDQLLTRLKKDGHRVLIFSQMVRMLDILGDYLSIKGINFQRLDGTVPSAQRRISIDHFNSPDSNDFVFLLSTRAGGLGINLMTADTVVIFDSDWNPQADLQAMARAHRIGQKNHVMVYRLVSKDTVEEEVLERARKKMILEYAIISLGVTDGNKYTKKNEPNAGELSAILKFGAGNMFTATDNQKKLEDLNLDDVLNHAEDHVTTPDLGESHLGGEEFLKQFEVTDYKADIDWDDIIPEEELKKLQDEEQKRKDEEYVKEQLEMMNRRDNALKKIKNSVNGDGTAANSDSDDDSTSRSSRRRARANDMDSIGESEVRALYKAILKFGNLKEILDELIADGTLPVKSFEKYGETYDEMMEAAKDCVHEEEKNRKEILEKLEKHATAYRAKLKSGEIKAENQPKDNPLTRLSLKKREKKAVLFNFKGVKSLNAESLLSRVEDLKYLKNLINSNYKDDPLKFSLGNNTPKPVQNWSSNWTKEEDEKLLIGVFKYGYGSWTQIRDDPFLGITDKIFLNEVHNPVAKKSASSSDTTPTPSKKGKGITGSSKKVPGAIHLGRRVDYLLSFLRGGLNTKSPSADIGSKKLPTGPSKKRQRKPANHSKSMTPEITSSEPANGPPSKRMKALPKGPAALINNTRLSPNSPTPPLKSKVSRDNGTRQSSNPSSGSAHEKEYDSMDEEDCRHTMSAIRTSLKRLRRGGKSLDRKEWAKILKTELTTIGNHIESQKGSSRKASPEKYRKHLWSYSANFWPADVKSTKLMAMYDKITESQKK
SMILES,Percent Effect [1] [%],Percent Effect [2] [%],Percent Effect [3] [%],Percent Effect [4] [%],Percent Effect [5] [%],Percent Effect [6] [%],Percent Effect [7] [%],Percent Effect [8] [%],Percent Effect [9] [%],Percent Effect [10] [%],Percent Effect [11] [%]
CC(C)c1nc(C2CCCN2C(=O)c2ccc(N(C)C)nn2)no1 (configuration not stated),-0.476,16.2,-4.5,-2.95,0.0929,-4.25,6.1,24.1,3.96,15.8,-5.4
Cc1cnn(CC2CCCCN2C(=O)c2ccc3[nH]nnc3c2)c1 (configuration not stated),-3.72,13,5.5,1.47,-2.25,2.32,14.3,22.2,6.67,9.41,-11.2
O=C(N1CCOCC1)N1CCc2ncnc(NC3CC3)c2CC1,-0.799,0,6.99,-5.96,-7.81,6.67,19.2,19.9,0.99,6.1,0.83
Cc1cnn(CCNCc2ccccc2OCc2cccnc2)c1,-4.98,-3.8,2.64,6.26,-1.95,1.5,17,5.87,5.21,5.06,-13
Cc1csc(NC(=O)CN(C)CC2CCCN2c2cccnn2)n1 (configuration not stated),-4.27,0,-8.12,2.96,-6.05,5.42,15.5,9.4,11.9,8.54,-4.21
COCCN(Cc1ccoc1)C(=O)c1c(F)cccc1Cl,-4.43,5.2,10.7,9.59,-5.62,5.81,2.44,-5.55,3.17,11.5,-5.12
Cc1nc(CN2CCCC2c2c(C)nn(C)c2Cl)no1 (configuration not stated),-2.73,5.26,-8.02,-3,-2.33,-3.24,-9.22,-11.3,3.45,-1.24,6.8
CC(=O)N1[C@H](Cn2cncn2)C[C@@H]2CN(S(C)(=O)=O)CC[C@@H]21,-4.17,10.4,1.39,9.47,9.54,-74.5,14.5,-25.9,4.3,16.1,-4.74
CCOc1ncccc1NC(=O)c1sccc1C,-2.31,-1.39,2.84,-14.7,-4.57,2.21,23.2,-6.94,4.21,7.69,4
CN(C)CCOCC1CN(CC2CCOCC2)Cc2nnn(C)c21 (configuration not stated),-5.87,10.8,1.42,-2.51,-5.96,1.24,8.67,17,5.38,11.1,-4.9
CC1CCN(S(=O)(=O)NCCCn2cncn2)CC1,-3.76,6.33,3.29,1.98,1.33,5.38,5.49,23.8,5.21,12.7,-7.93
Cc1cnn(C2CCCN(C(=O)CCc3nccs3)C2)c1 (configuration not stated),-2.71,16.2,-1.11,0.709,-8.4,1.2,17.3,16.1,2.46,3.7,-3.34
Cc1nnc2n1CCN(Cc1csc(CC(=O)N(C)C)n1)C2,-4.68,10.8,-6.55,9.69,-1.21,-2.03,3.77,9.18,5.94,13.4,0.846
COCCN(Cc1nc2c(cnn2C)c(=O)[nH]1)Cc1ccco1,-2.48,16.2,-7.78,-3.6,-4.43,5.61,12.6,4.47,9.36,18.5,-4.09
CCC(=O)N1CCC(c2nnc(Cn3cncn3)n2C2CC2)CC1,-0.998,15.3,-1.98,12.9,5.34,16.3,17.7,0.244,-1.05,15.4,-3.53
Cn1cnnc1C1CCN(C(=O)CCCOc2ccccc2F)CC1,-5.06,10.4,-2,4.13,-7.87,4.98,2.53,14.2,3.88,7.32,-2.08
CCc1cnc(CN(C)C2CCN(CCc3cccs3)C2)o1 (configuration not stated),-4.76,15.8,-3.51,-0.997,-2.89,-5.4,12.3,2.05,10.3,18.5,-5.25
Cc1cnn(CC2CCCCN2CC(=O)NCc2ccccn2)c1 (configuration not stated),-2.64,-2.63,6.62,0.337,7.11,-1.18,17.4,-2.67,5.32,5.2,-0.694
Clc1ccc(OCCN2CCN(CCn3cncn3)CC2)cc1,-0.515,-5.41,-3.56,26.8,8.69,-2.86,4.48,13.3,1.59,14.6,-8.8
Cn1cc(-c2nc(CN3CCN(CCO)CC3)cs2)cn1,0.128,15.8,4.54,-2.39,-0.376,-1.53,21.9,17,9.31,19.5,-10.9
O=C(N[C@@H]1CN(c2ncccn2)[C@@H]2CCCO[C@@H]21)c1cnccn1,-3.44,2.67,2.76,2.22,0.772,-38.9,9.91,-16.7,6.25,20,-7.55
Cc1nn(C)c(C)c1C1CCCN1C(=O)c1cc[nH]n1 (configuration not stated),-3.64,3.8,5.29,4,-4.41,-1.07,5.49,10.6,-1.04,7.59,7.31
